VP16 counter – VP16 counterscreen qHTS for inhibitors of ROR gamma transcriptional activity; Drosophila S2 Gal4-VP16 UAS-luciferase, luminescence, 20 h; Potency, µM (top dose mostly 53.6 µM), inactives show at the highest dose activity, negative = inhibition, hits mostly inhibitors; actives 3.5% (n = 310,000);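 further: Gal4-VP16 expression switched on by copper sulfate through the metallothionein promoter; nearly all actives have a fitted effect of over 50% in size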
DT40 TDP1 CPT – qHTS for Inhibitors of human tyrosyl-DNA phosphodiesterase 1 (TDP1): qHTS in cells in presence of CPT. Potency, µM (series often up to 46.2 µM), for the others: at the highest dose activity change, negative = growth inhibition, usual class: inhibitors. actives 12% (n = 420,000). chicken DT40 Tdp1-/-;hTDP1 cells + 20 nM CPT, ATP luminescence, 48 h; further: nearly all actives have a fitted effect of over 55% in size
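Chicken DT40 Tdp1-/- cells stably complemented with human TDP1 were seeded at 400 cells/well in medium containing 20 nM camptothecin, exposed to pin-transferred compounds, and grown at 37 °C for at least 48 hr. Viability was read as ATP luminescence.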
DT40 TDP1 no CPT – qHTS for Inhibitors of human tyrosyl-DNA phosphodiesterase 1 (TDP1): qHTS in cells in absence of CPT; AID 686978, 2013; Potency, µM (series often up to 46.2 µM), without a hit: top-dose activity change, negative = growth inhibition, usual class: inhibitors; DT40 Tdp1-/- hTDP1 cells, no CPT, ATP luminescence, 48 h; actives 15% (n = 420,000); further: nearly all actives have a fitted effect of over 55% in size
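Readout: luminescence from CellTiter-Glo after 30 min in the dark at RT. Cells: DT40 Tdp1-/- with stable hTDP1, 400/well. Exposure: compounds alone, ≥48 hr, 37 °C.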
TDP1 inh – qHTS Assay for Inhibitors of Tyrosyl-DNA Phosphodiesterase (TDP1); Tyrosyl-DNA phosphodiesterase 1 (Homo sapiens), Q9NUW8; recombinant TDP1, AlphaScreen DNA substrate cleavage; Potency, µM (highest dose often 130 µM), for the others: at the top dose activity change, negative = inhibition, most hits filed as inhibitors; actives 0.28% (n = 350,000); AID 485290, 2010; further: nearly all actives have a fitted effect of over 40% in size
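Enzyme-compound mixtures sat 15 min at room temperature, followed by a 5 min reaction with 15 nM final substrate and 10 min with AlphaScreen beads. Recombinant human Tdp1 was used at 1 nM final.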
RORgamma inh – qHTS for inhibitors of ROR gamma transcriptional activity. Drosophila S2 Gal4-RORgamma UAS-luciferase reporter, 20 h. Potency, µM (top dose mostly 53.6 µM), inactives show at the highest dose activity change, negative = inhibition, hits mostly inhibitors. Nuclear receptor ROR-gamma (Mus musculus), P51450. actives 5.4% (n = 310,000); further: nearly all actives have a fitted effect of over 60% in size
Target sequence (P51450 whole entry, looked up, the tested form may be a part): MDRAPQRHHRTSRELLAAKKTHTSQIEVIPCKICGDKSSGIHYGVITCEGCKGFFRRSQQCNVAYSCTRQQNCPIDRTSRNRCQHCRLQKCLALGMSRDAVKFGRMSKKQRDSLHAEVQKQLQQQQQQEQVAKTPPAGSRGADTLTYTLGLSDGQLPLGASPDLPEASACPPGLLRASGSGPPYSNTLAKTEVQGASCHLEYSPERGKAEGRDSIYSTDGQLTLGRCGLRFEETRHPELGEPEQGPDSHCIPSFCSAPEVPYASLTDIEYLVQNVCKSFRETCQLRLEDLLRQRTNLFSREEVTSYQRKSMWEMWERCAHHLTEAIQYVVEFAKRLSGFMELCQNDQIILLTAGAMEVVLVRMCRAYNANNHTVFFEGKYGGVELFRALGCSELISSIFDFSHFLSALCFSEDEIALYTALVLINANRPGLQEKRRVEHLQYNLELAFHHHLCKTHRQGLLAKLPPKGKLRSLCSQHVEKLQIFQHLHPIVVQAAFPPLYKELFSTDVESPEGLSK
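Read-out: Photinus luciferase luminescence; inhibitors lower reporter signal. Insect Schneider cells with Gal4-ROR gamma fusion under metallothionein promoter, UAS reporter; 700 uM final copper sulfate induction, 20 hr, ambient temperature.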
Starred values were filed as active, the others as inactive; [ ] = remark or other dose. Only some compounds are listed: those with a hit (about 19% of all), similar ones and a draw of the others. The call rests on the fitted dose curve; in most records, active means well fitted curve in the direction sought with a large enough effect; inconclusive means small, poorly fitted or top-dose-only effect, or another doubt; inactive means no such curve, though single readings can be large; an effect the other way counts as inactive or inconclusive. On the % scale 0 is the no-effect control and ±100 the full control effect; potency means the concentration at half of the fitted maximal effect.

Results for O=C(COc1ccc(Cl)cc1)Nc1ccc(N2CCN(C(=O)c3ccco3)CC2)cc1 ?
VP16 counter: -28.7%; DT40 TDP1 CPT: 10.3µM*; DT40 TDP1 no CPT: 13µM*; TDP1 inh: 5.9%; RORgamma inh: inconclusive

What do the screens show for `Cc1cc(Nc2ccccc2)n(-c2nc3ccccc3[nH]2)n1`?
VP16 counter: 3.55µM*; DT40 TDP1 CPT: inconclusive; DT40 TDP1 no CPT: inconclusive; TDP1 inh: 9.8%; RORgamma inh: 1.58µM*

How did CCc1c(C)nc2nncn2c1Nc1ccc(Cl)cc1 do in these assays?
DT40 TDP1 CPT: inconclusive; DT40 TDP1 no CPT: 9.2µM*; TDP1 inh: 4.7%

What do the screens show for `COc1ccc(-n2cc(-c3ccccc3)c3c(NC4CCCC4)ncnc32)cc1`?
DT40 TDP1 CPT: 23.1µM*; DT40 TDP1 no CPT: 18.4µM*; TDP1 inh: 7.8%

Results for Oc1cccc(/C=N/c2c(-c3ccco3)nc3ccccn23)c1 ?
VP16 counter: -1.3%; DT40 TDP1 CPT: -28.4%; DT40 TDP1 no CPT: inconclusive; TDP1 inh: -3.8%; RORgamma inh: inconclusive

How did O=C(COC(=O)c1ccccc1Cl)NCCC1=CCCCC1 do in these assays?
VP16 counter: -11.1%; DT40 TDP1 CPT: -5.1%; DT40 TDP1 no CPT: inconclusive; TDP1 inh: 2.7%; RORgamma inh: 11.8%

Results for CC1CCN(CCCCOc2cccc(Br)c2)CC1 ?
VP16 counter: -1.8%; DT40 TDP1 CPT: inconclusive; DT40 TDP1 no CPT: inconclusive; TDP1 inh: 4.5%; RORgamma inh: -19.1%

Results for COc1cc(N2CCCC2)c(OC)cc1/C=c1/sc2nc3ccccc3n2c1=O ?
VP16 counter: -4.2%; TDP1 inh: 2.0%; RORgamma inh: 1.8%

What do the screens show for `CC(C)C1C(=O)N(Cc2cn(CCC3OCCO3)nn2)CCS(=O)(=O)N1Cc1ccc(-c2ccc(Cl)cc2)cc1` (centres undefined)?
DT40 TDP1 CPT: 3.26µM*; DT40 TDP1 no CPT: 4.11µM*

How did Cc1ccc(N2C(=O)[C@@H]3C(C(=O)CN4C(=O)c5ccccc5C4=O)=NN[C@@H]3C2=O)c(C)c1 do in these assays?
VP16 counter: -2.4%; DT40 TDP1 CPT: -0.2%; DT40 TDP1 no CPT: -2.3%; RORgamma inh: 4.8%

What do the screens show for `Cc1ccc(C2=NOC(=O)/C2=C\c2ccc(C)o2)cc1`?
VP16 counter: 11.9%; DT40 TDP1 CPT: 13µM*; DT40 TDP1 no CPT: 23.1µM*; TDP1 inh: 9.6%; RORgamma inh: -29.9%

How did CCCC(=O)N1CCN(c2nc3ccc(Cl)cc3s2)CC1 do in these assays?
VP16 counter: -12.5%; DT40 TDP1 CPT: inconclusive; DT40 TDP1 no CPT: inconclusive; TDP1 inh: 1.1%; RORgamma inh: inconclusive

Results for CCCC(=O)N1CC(=O)Nc2ccc(C)cc2C1c1ccccc1 (centres undefined) ?
VP16 counter: 1.1%; DT40 TDP1 CPT: 5.2%; DT40 TDP1 no CPT: -5.3%; RORgamma inh: -25.9%

How did Cc1cc(NC(=O)c2ccc(Cl)cc2Cl)n(CCC#N)n1 do in these assays?
VP16 counter: 25.4%; DT40 TDP1 CPT: -13.5%; DT40 TDP1 no CPT: -8.7%; TDP1 inh: 2.5%; RORgamma inh: 3.6%

How did CCOC(=O)c1c(NC(=O)CSc2nc(-c3ccccc3)cc(C(F)(F)F)n2)sc(C)c1C do in these assays?
DT40 TDP1 CPT: -22.8%; DT40 TDP1 no CPT: inconclusive; TDP1 inh: 2.1%

Results for COc1cccc2c1C(CO)N1C(C#N)C3CC(C(=O)O)C(C1C2)N3C (centres undefined) ?
VP16 counter: 10µM*; DT40 TDP1 CPT: 0.184µM*; DT40 TDP1 no CPT: 0.206µM*; RORgamma inh: 7.08µM*

What do the screens show for `COC(=O)c1ccc2nc(-c3ccc(F)cc3)c(Cc3ccsc3)n2c1`?
DT40 TDP1 CPT: inconclusive; DT40 TDP1 no CPT: 18.4µM*

Results for COc1ccc2nc(NC(=O)c3cc(C)oc3C)sc2c1 ?
VP16 counter: inconclusive; DT40 TDP1 CPT: inconclusive; DT40 TDP1 no CPT: inconclusive; TDP1 inh: -1.2%; RORgamma inh: inconclusive

What do the screens show for `O=c1c(-c2cc(F)cc(F)c2)nc2cnc(Oc3ccccc3)nc2n1C1CC1`?
VP16 counter: 1.5%; DT40 TDP1 CPT: -16.0%; DT40 TDP1 no CPT: inconclusive; RORgamma inh: 18.4%

How did CCOc1ccc(NC(=O)N(CCN(C)C)C(C)c2cccnc2)cc1 (centres undefined) do in these assays?
VP16 counter: -6.7%; DT40 TDP1 CPT: 5.4%; DT40 TDP1 no CPT: 0.0%; RORgamma inh: -6.9%

Results for Cc1cc(N/N=C/c2ccccc2)nc(N)n1 ?
VP16 counter: -9.9%; DT40 TDP1 CPT: -0.3%; DT40 TDP1 no CPT: 22.1%; RORgamma inh: 0.3%

What do the screens show for `S=C(NNC(=S)Nc1ccc(Cl)cc1)NNc1ccccc1`?
DT40 TDP1 CPT: 14.6µM*; DT40 TDP1 no CPT: 16.4µM*

How did S=C(NC1CCCCC1)NC1CCCCC1 do in these assays?
VP16 counter: inconclusive; TDP1 inh: 3.1%; RORgamma inh: 2.82µM*

How did O=C(NCc1nnc(SCC(=O)N2CCCC2)o1)c1ccccc1F do in these assays?
VP16 counter: 10.1%; DT40 TDP1 CPT: 1.6%; DT40 TDP1 no CPT: 1.0%; TDP1 inh: 1.0%; RORgamma inh: 6.2%

What do the screens show for `COc1ccccc1CNc1nc(NC(C)C)nc2cc(-c3ccccc3)sc12`?
DT40 TDP1 CPT: 2.59µM*; DT40 TDP1 no CPT: 4.11µM*

What do the screens show for `COc1ccnc(Nc2ccc(C)c(C)c2)c1C#N`?
VP16 counter: -9.8%; DT40 TDP1 CPT: -1.8%; DT40 TDP1 no CPT: -10.7%; TDP1 inh: 3.2%; RORgamma inh: 14.5%

How did CSc1nc2sc3c(c2c(=O)n1CC(C)C)CC(C)(C)OC3 do in these assays?
VP16 counter: 0.1%; DT40 TDP1 CPT: 6.3%; DT40 TDP1 no CPT: -13.5%; TDP1 inh: -1.3%; RORgamma inh: 12.3%

Results for Cc1ccn2c(Nc3ccccc3)c(-c3c[nH]c4ccccc34)nc2c1 ?
DT40 TDP1 CPT: 16.4µM*; DT40 TDP1 no CPT: inconclusive; TDP1 inh: 9.1%

Assay outcomes as filed in PubChem BioAssay.
